ChEMBL document CHEMBL5606460, “ASAP - DENV-2 NS2B-NS3 protease fluorescence single point” (2024)
About 110 (5.5%) of roughly 2,000 compounds showed an effect of 50% or more. Many of the other results were omitted from the sample, so strong results are more common in it than they were.

Target: Genome polyprotein (dengue virus type 2) (UniProt P29990)
[1] = Thailand/16681/1984, Concentration 25.0 uM, Number of replicates 1.0

## NS(=O)(=O)c1cccc(CN2CC[C@H](c3c[nH]c4ccccc34)C2)c1
Thailand/16681/1984, Concentration 49.5 uM, Number of replicates 2.0, Standard deviation 1.1633260593891446 %
  inhibition: -1.78%
Thailand/16681/1984, Concentration 99.01 uM, Number of replicates 2.0, Standard deviation 1.588607527736017 %
  inhibition: 0.04%
Thailand/16681/1984, Concentration 198.0 uM, Number of replicates 2.0, Standard deviation 1.7864683947344713 %
  inhibition: 2.15%

## Cc1cc(CO)c2cccc(CC(=O)Nc3nonc3C(N)=O)c2n1
Thailand/16681/1984, Concentration 49.95 uM, Number of replicates 2.0, Standard deviation 0.10454576349345478 %
  inhibition: 97.1%
Thailand/16681/1984, Concentration 99.9 uM, Number of replicates 2.0, Standard deviation 0.006921524049853062 %
  inhibition: 99%

## Cc1cc(CO)c2cccc(Cc3ccccc3C(=O)Nc3nonc3C(N)=O)c2n1
Thailand/16681/1984, Concentration 49.95 uM, Number of replicates 2.0, Standard deviation 0.20481615067396447 %
  inhibition: 9.42%
Thailand/16681/1984, Concentration 99.9 uM, Number of replicates 2.0, Standard deviation 0.252245853764608 %
  inhibition: 28.4%

## Cc1cc(CO)c2cccc(Cc3ccccc3C(=O)Nc3cccc(C(N)=O)c3)c2n1
Thailand/16681/1984, Concentration 49.95 uM, Number of replicates 2.0, Standard deviation 0.1803817681308647 %
  inhibition: 4.23%
Thailand/16681/1984, Concentration 99.9 uM, Number of replicates 2.0, Standard deviation 0.18828716821235608 %
  inhibition: 9.06%

## Cc1cc(CO)c2cccc(Cc3cccc(C(=O)Nc4nonc4C(N)=O)c3)c2n1
Thailand/16681/1984, Concentration 49.95 uM, Number of replicates 2.0, Standard deviation 1.9942580477177279 %
  inhibition: 23.4%
Thailand/16681/1984, Concentration 99.9 uM, Number of replicates 2.0, Standard deviation 1.5142007227316114 %
  inhibition: 73%

## Cc1cc(CO)c2cccc(Nc3nonc3C(N)=O)c2n1
Thailand/16681/1984, Concentration 49.95 uM, Number of replicates 2.0, Standard deviation 1.5271718368293243 %
  inhibition: 11%
Thailand/16681/1984, Concentration 99.9 uM, Number of replicates 2.0, Standard deviation 3.697399383401008 %
  inhibition: 23.8%

## Cc1cc(CO)c2cccc(Cc3ccccc3NC(=O)Cc3cccc(CN)c3)c2n1
Thailand/16681/1984, Concentration 49.95 uM, Number of replicates 2.0, Standard deviation 1.4858035354408357 %
  inhibition: -0.82%
Thailand/16681/1984, Concentration 99.9 uM, Number of replicates 2.0, Standard deviation 1.2081673980721888 %
  inhibition: 5.26%

## Cc1cc(CO)c2cccc(Cc3cccc(C(=O)Nc4cccc(C(N)=O)c4)c3)c2n1
Thailand/16681/1984, Concentration 49.95 uM, Number of replicates 2.0, Standard deviation 0.8487279472032775 %
  inhibition: 0.063%
Thailand/16681/1984, Concentration 99.9 uM, Number of replicates 2.0, Standard deviation 0.25943340872226184 %
  inhibition: 4.4%

## Cc1cc(CO)c2cccc(Cc3cccc(C(=O)Nc4cc(O)[nH]n4)c3)c2n1
Thailand/16681/1984, Concentration 49.95 uM, Number of replicates 2.0, Standard deviation 1.1139101860624252 %
  inhibition: 16.1%
Thailand/16681/1984, Concentration 99.9 uM, Number of replicates 2.0, Standard deviation 0.5605490390974336 %
  inhibition: 35%

## Cc1cc(CO)c2cccc(CC(=O)Nc3cccc(C(N)=O)c3)c2n1
Thailand/16681/1984, Concentration 49.95 uM, Number of replicates 2.0, Standard deviation 0.3351031861891448 %
  inhibition: 71.5%
Thailand/16681/1984, Concentration 99.9 uM, Number of replicates 2.0, Standard deviation 0.3101738310571331 %
  inhibition: 94.2%

## O=Cc1ccc(N2CCC(C(=O)NCc3ccc(C(F)(F)F)nc3)CC2)cc1
[1]
  inhibition: 14.9%

## CC(C)(CO)NC(=O)c1cc(Cl)cc(OCc2ccccn2)c1
Thailand/16681/1984, Concentration 49.5 uM, Number of replicates 2.0, Standard deviation 3.9117339361958243 %
  inhibition: -3.57%
Thailand/16681/1984, Concentration 99.01 uM, Number of replicates 2.0, Standard deviation 3.9139588683287148 %
  inhibition: -3.56%
Thailand/16681/1984, Concentration 198.0 uM, Number of replicates 2.0, Standard deviation 3.978479645326132 %
  inhibition: -2.33%

## O=Cc1ccc(N2CCC(C(=O)N3CCS[C@H]3c3ccc([N+](=O)[O-])cc3)CC2)cc1
[1]
  inhibition: 10.8%

## CNC(=O)c1cc(Cl)ccc1NS(=O)(=O)c1ccc(Cn2cncn2)cc1
Thailand/16681/1984, Concentration 49.5 uM, Number of replicates 2.0, Standard deviation 0.7766096317793165 %
  inhibition: -1.89%
Thailand/16681/1984, Concentration 99.01 uM, Number of replicates 2.0, Standard deviation 1.2995063622910579 %
  inhibition: -0.333%
Thailand/16681/1984, Concentration 198.0 uM, Number of replicates 2.0, Standard deviation 1.6197418261994996 %
  inhibition: 2.7%

## CS(=O)(=O)N1CCC(NC(=O)C2CCN(c3ccc(C=O)cc3)CC2)CC1
[1]
  inhibition: 12%

## O=Cc1ccc(N2CCC(C(=O)Nc3ncnc(Cl)c3Cl)CC2)cc1
[1]
  inhibition: 10.5%

## C=CCN(Cc1cccc(OC)c1)C(=O)C1CCN(c2ccc(C=O)cc2)CC1
[1]
  inhibition: 13.3%

## Cc1ccc(NC(=O)C2CCN(c3ccc(C=O)cc3)CC2)cc1I
[1]
  inhibition: 9.87%

## Cc1cc(CO)c2cccc(Cc3ccccc3NC(=O)Cc3nnc(C)[nH]3)c2n1
Thailand/16681/1984, Concentration 49.95 uM, Number of replicates 2.0, Standard deviation 1.0489246346930539 %
  inhibition: 2.09%
Thailand/16681/1984, Concentration 99.9 uM, Number of replicates 2.0, Standard deviation 0.8121374020252716 %
  inhibition: 10.7%

## O=Cc1ccc(N2CCC(C(=O)NCc3ccc(-c4ccccn4)cc3)CC2)cc1
[1]
  inhibition: 6.55%

## CC(=O)N[C@@H](CCCCN)C(=O)Nc1cccc2c(CO)cc(C)nc12
Thailand/16681/1984, Concentration 49.95 uM, Number of replicates 2.0, Standard deviation 0.7189645441339965 %
  inhibition: 35.5%
Thailand/16681/1984, Concentration 99.9 uM, Number of replicates 2.0, Standard deviation 0.1513618084697797 %
  inhibition: 97.4%

## CC(=O)N[C@@H](CCCCN)C(=O)Nc1ccccc1Cc1cccc2c(CO)cc(C)nc12
Thailand/16681/1984, Concentration 49.95 uM, Number of replicates 2.0, Standard deviation 0.842601818478522 %
  inhibition: -5.54%
Thailand/16681/1984, Concentration 99.9 uM, Number of replicates 2.0, Standard deviation 0.16339684106206548 %
  inhibition: 1.8%

## CC(=O)N[C@@H](Cc1ccc(CN)cc1)C(=O)Nc1cccc2c(CO)cc(C)nc12
Thailand/16681/1984, Concentration 49.95 uM, Number of replicates 2.0, Standard deviation 0.08390662036506401 %
  inhibition: 24.9%
Thailand/16681/1984, Concentration 99.9 uM, Number of replicates 2.0, Standard deviation 0.3339864632910001 %
  inhibition: 96.3%

## CC(=O)N[C@@H](CCCN)C(=O)Nc1cccc2c(CO)cc(C)nc12
Thailand/16681/1984, Concentration 99.9 uM, Number of replicates 2.0, Standard deviation 2.7664513641226787 %
  inhibition: 9.57%

## CC(=O)N[C@@H](Cc1ccc(O)cc1)C(=O)Nc1cccc2c(CO)cc(C)nc12
Thailand/16681/1984, Concentration 49.95 uM, Number of replicates 2.0, Standard deviation 2.4752459751189644 %
  inhibition: -9.17%
Thailand/16681/1984, Concentration 99.9 uM, Number of replicates 2.0, Standard deviation 3.123465853915667 %
  inhibition: -9.54%

## CC(=O)N[C@@H](CCCN)C(=O)Nc1ccccc1Cc1cccc2c(CO)cc(C)nc12
Thailand/16681/1984, Concentration 49.95 uM, Number of replicates 2.0, Standard deviation 1.2344771467866291 %
  inhibition: -4.07%
Thailand/16681/1984, Concentration 99.9 uM, Number of replicates 2.0, Standard deviation 0.6037374205287288 %
  inhibition: 4.36%
